Experimental data as given in PubChem BioAssay (NCI).
Compounds without any hit were thinned out: in the full panel of roughly 79,000, 15% have a hit. Cut-off read from the data, not from the text of the source: active = growth inhibition above about 70%; inactive = the rest.

How the values were obtained:
[1] = NCI Yeast Anticancer Drug Screen. Data for the rad50 strain (AID 155);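 note: 0% = growth of vehicle-only cultures of the same strain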; conditions: S. cerevisiae rad50 strain growth inhibition; at 50.0 µM; hits give high values
Method in brief: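 DNA repair mutant yeast, compound exposure, growth read-out; inhibition is taken relative to vehicle.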

[2] = NCI Yeast Anticancer Drug Screen. Data for the mec2-1 strain (AID 157); conditions: S. cerevisiae mec2-1 strain, at 50.0 µM, hits give high values
Method in brief: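 Using mec2-1 yeast: add compound, measure growth, express inhibition versus vehicle-treated cultures.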

[3] = NCI Yeast Anticancer Drug Screen. Data for the sgs1 mgt1 strain (AID 161);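 note: 0% = growth of cultures given vehicle only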; conditions: S. cerevisiae sgs1 mgt1 strain, at 50.0 µM, hits give high values
Method in brief: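 Compounds are added to genetically altered yeast, and growth is compared with cultures given vehicle alone to give percent inhibition.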

[4] = NCI Yeast Anticancer Drug Screen. Data for the cln2 rad14 strain (AID 165);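 note: 0% = growth equal to vehicle treated cultures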; conditions: S. cerevisiae cln2 rad14 strain, at 50.0 µM, hits give high values
Method in brief: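 Yeast strain cln2 rad14, bearing defects in cell cycle control and DNA repair, serves as the test system; values reflect growth inhibition compared with vehicle.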

[5] = NCI Yeast Anticancer Drug Screen. Data for the bub3 strain (AID 167); conditions: S. cerevisiae bub3 mutant strain, at 50.0 µM, hits give high values
Method in brief: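 In this screen, a yeast mutant lacking normal mitotic checkpoint function is challenged with compound. Relative growth versus vehicle gives the inhibition value.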

[6] = NCI Yeast Anticancer Drug Screen. Data for the mlh1 rad18 strain (AID 175); conditions: S. cerevisiae mlh1 rad18 strain growth inhibition; at 50.0 µM; hits give high values
Method in brief: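 Steps: expose repair-defective yeast to compound; measure growth; express inhibition against vehicle-treated controls.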

Measured: growth inhibition

COc1cc2ccc1OCc1cccc(n1)COc1ccc(cc1OC)C=NCCNCCN=C2
inactive: [1] -4.6% | [2] -22.8% | [3] -14.9% | [4] -21.8% | [5] -17.3% | [6] -17.4%

O=C(O)C1Cc2c([nH]c3ccccc23)C(c2cccs2)N1 (centres undefined)
inactive: [1] 27.7% | [2] 7.6% | [3] 8.7% | [4] 0.5% | [5] -19.8% | [6] 14.3%

CCCC(=O)C(N)CC(C)C (centres undefined)
inactive: [1] -8.2% | [2] 5.4% | [3] 10.6% | [4] 1.15% | [5] 2.45% | [6] -4.15%

COc1ccc(/C(Cl)=C(\CN(C)C)c2ccc(OC)c(OC)c2)cc1OC
inactive: [1] 41.5% | [2] 18.6% | [3] 10.3% | [4] 27.9% | [5] -5.85% | [6] 24.1%

CCC(C)(O)CCC(C)(O)CC (centres undefined)
inactive: [1] 27.6% | [2] 5.4% | [3] 14.9% | [4] -14.7% | [5] 20% | [6] 9.25%

CN1CN(C(=O)N2CN(C)C(=O)N(C)C2)CN(C)C1=O
inactive: [1] -10.8% | [2] -13.6% | [3] -23.6% | [4] 3.45% | [5] -14.2% | [6] -37.4%

N#Cc1c(N)nc(N)nc1Nc1ccc(Cl)cc1
inactive: [1] 13.6% | [2] -8.7% | [3] 9.25% | [4] 26.9% | [5] -5.8% | [6] 25.6%

CCCCCCCCCCCCCCCCCC(=O)OCC(O)CO (centres undefined)
inactive: [1] -2.85% | [2] -16.8% | [3] 2.85% | [4] 7.2% | [5] -0.45% | [6] 7%

CCCCCCC(=O)/C=C/c1cccc(OCc2ccccc2)c1
inactive: [1] 32% | [2] 3.8% | [3] 13.3% | [4] 13.6% | [5] 18.4% | [6] 13.7%

c1ccc2c3c(ccc2c1)Oc1ccc2ccccc2c1C3
inactive: [1] -8.55% | [2] -1.45% | [3] -7.2% | [4] -47.4% | [5] -7.35% | [6] 1%

O=c1[nH]c(=O)c2[nH]c(=O)[nH]c2[nH]1
inactive: [1] 8.35% | [2] -7.15% | [3] -13.5% | [4] 27.9% | [5] 7.25% | [6] -17.9%

COc1ccc2c(c1)C(=O)C(CO)C(C(=O)O)C2 (centres undefined)
inactive: [1] -13.1% | [2] -17.1% | [3] -1.15% | [4] -24.6% | [5] -3.5% | [6] -24.8%

Clc1ccc2sc(-c3ccccc3)nc2c1
inactive: [1] -22.8% | [2] -18.4% | [3] -4.45% | [4] -23.1% | [5] 7.45% | [6] -3.6%

O=C(O)/C=N\Nc1nc2ccccc2[nH]1
inactive: [1] -1.85% | [2] -5.95% | [3] 1.9% | [4] -11.1% | [5] -8.05% | [6] 6.8%

COc1cc(/C=C/C(=O)OC2C(O)C3CC(OC(=O)c4cc(OC)c(OC)c(OC)c4)CC2N3C)cc(OC)c1OC (centres undefined)
inactive: [1] 0.55% | [2] -21.6% | [3] 7.6% | [4] 6.15% | [5] -7.95% | [6] -4.95%

O=C1c2ccccc2C(=O)N1C1(C(=O)O)CCCC1
inactive: [1] -5.3% | [2] -7.6% | [3] -7.65% | [4] -27.1% | [5] -15.6% | [6] -10.4%

COc1ccc(CCNC(=S)NCCc2ccc(OC)cc2)cc1
inactive: [1] 11.8% | [2] 12.8% | [3] -1.4% | [4] -28% | [5] -7.25% | [6] -21%

CCOC(=O)C1CN(CCCN2CC(C(=O)OCC)C(=O)C2=O)C(=O)C1=O (centres undefined)
inactive: [1] 9.9% | [2] 7.25% | [3] 3.5% | [4] 24.1% | [5] 9.95% | [6] -3.95%

O=C1OC(c2ccccc2)=C/C1=C/c1ccc(Cl)cc1
inactive: [1] -1.2% | [2] -17.6% | [3] -6.65% | [4] -6.2% | [5] -7.3% | [6] -8.3%

Cc1ccc2c(c1)C=C/C(=C/c1cc[n+](C)c3ccccc13)N2C
inactive: [1] -7.95% | [2] -22.2% | [3] 13.3% | [4] -1.05% | [5] -5.8% | [6] 1.55%

CCOC(=O)C(/C=N\c1[nH]ncc1C#N)=C(/C(=O)OCC)c1ccc(O)cc1
inactive: [1] 4.55% | [2] 5.9% | [3] -13.7% | [4] -21.2% | [5] -3% | [6] 15.4%

O=C(OCc1ccccc1)C1(N2CN(C3(C(=O)OCc4ccccc4)CCCC3)CN(C3(C(=O)OCc4ccccc4)CCCC3)C2)CCCC1
inactive: [1] -8.05% | [2] -5.7% | [3] 2.25% | [4] 16.9% | [5] 13.5% | [6] 2.15%

COC1OC(COC(c2ccccc2)(c2ccccc2)c2ccccc2)C2SC12 (centres undefined)
inactive: [1] 23.9% | [2] 10% | [3] -1.05% | [4] 14.2% | [5] 4.8% | [6] 17.6%

Cc1cc2c(=O)c3ccccc3[nH]c2c(C(=O)O)c1C
inactive: [1] 5.35% | [2] 0.85% | [3] 8.25% | [4] 10.2% | [5] -14.7% | [6] 38.2%

N#CCCN(C1=NN(C(=O)CC(=O)Nc2ccc(Cl)cc2)C(c2ccccc2)C1)c1ccc(Cl)cc1 (centres undefined)
inactive: [1] 14.3% | [2] -13.7% | [3] -17.6% | [4] 10.7% | [5] -5.55% | [6] -8.35%

CCC(=O)Oc1ccc(C(C)(C)C)cc1
inactive: [1] -5.85% | [2] -3.75% | [3] 1.95% | [4] -2.25% | [5] 11.1% | [6] 1.1%

CN(C)CCNC(=O)c1ccc(C(=O)NCCN(C)C)c2c(C(=O)NCCN(C)C)ccc(C(=O)NCCN(C)C)c12
inactive: [1] 19.1% | [2] 41.3% | [3] 37.2% | [4] 54.7% | [5] 4.5% | [6] 8.5%

O=[N+]([O-])C1C=Nc2ccccc2N=C1
inactive: [1] 19.7% | [2] -16.6% | [3] 18.1% | [4] 21.4% | [5] 5% | [6] 19.6%

CC1=Nc2nc(=NCCCN(C)C)nc3cccc(n23)N1
inactive: [1] 7.6% | [2] -1.35% | [3] 7.65% | [4] 11.2% | [5] 6.4% | [6] 4%

CC1CCOC2(CCCCC2)O1 (centres undefined)
inactive: [1] -12.6% | [2] -7.15% | [3] -8.85% | [4] -32.9% | [5] -2.65% | [6] 16.2%

CCc1cn(O)c(C)cc1=N
inactive: [1] 25.3% | [2] 11.1% | [3] 6.15% | [4] 5.8% | [5] 12% | [6] 21.1%

CC(=O)NO
inactive: [1] 22.1% | [2] -4.05% | [3] 12.1% | [4] -7.05% | [5] -4.6% | [6] 11.3%

CN(C)CC(CN(C)C)C(O)c1ccccc1 (centres undefined)
inactive: [1] 2.4% | [2] -11.5% | [3] -6.35% | [4] 12% | [5] -4.8% | [6] -13.1%

Nc1ccc(S(=O)(=O)N/N=C/c2ccco2)cc1
inactive: [1] 27.1% | [2] -25.1% | [3] 2.8% | [4] 1.6% | [5] -50.5% | [6] -15.1%
